The values below come from PMC12431657, “Discovery and mechanistic insights of dibenzoylmethane as a broad spectrum inhibitor of coronavirus” (PLOS Pathogens, 2025).

The assay concerns HCoV-229E. Also on record: species or system Huh-7; HTS, protection from HCoV-229E induced cell death, luminescent cell viability (CellCounting-Lite 2.0), inhibition rate.

Molecules are shown by their SMILES. Read-outs that look alike come from different tables or passages of the source. Among all 3,300 compounds or so, about 95 (3%) showed an effect of 50% or more. This excerpt belongs to a sample that is enriched for strong results.

`C[C@]12CC[C@@H](O)C[C@@H]1CC[C@@H]1[C@@H]2CC[C@]2(C)C(=O)CC[C@@H]12` [Androsterone]: the “229E Inhibition rate” value (24 h, 10 µM; inhibitor) worked out at 52.3%.

For `C[C@]12CC[C@@H](O)C[C@H]1CC[C@@H]1[C@@H]2CC[C@]2(C)C(=O)CC[C@@H]12` [Etiocholanolone], the “229E Inhibition rate” value (24 h, 10 µM; inhibitor) worked out at 13.1%.

Turning to `C[C@]12CC[C@H](O)C[C@@H]1CC[C@@H]1[C@@H]2CC[C@]2(C)C(=O)CC[C@@H]12` [Epiandrosterone], for the setting “24 h, 10 µM; inhibitor”, the “229E Inhibition rate” value came out at 29.3%.

Take `COc1cc2cc(c1Cl)N(C)C(=O)C[C@H](OC(=O)C(C)C)[C@]1(C)O[C@@H]1[C@H](C)[C@@H]1C[C@@](O)(NC(=O)O1)[C@H](OC)/C=C/C=C(\C)C2` [Ansamitocin P-3]: where the note is “24 h, 10 µM; inhibitor”, the “229E Inhibition rate” value is listed as 22.8%.

For the molecule `CN(C)NC(=O)CCC(=O)O` [Daminozide], under “24 h, 10 µM; inhibitor”, the “229E Inhibition rate” value is listed as 12.3%.

As for `NC(=O)Cc1ccccc1` [2-Phenylacetamide], for the setting “24 h, 10 µM; inhibitor”, the “229E Inhibition rate” value came to 20.1%.

In the case of `NC(=O)NCCCC[C@H](N)C(=O)O` [L-Homocitrulline], the “229E Inhibition rate” value (24 h, 10 µM; inhibitor) is on record as 20.7.

For the molecule `CC(C)(C)[C@]1(O)C[C@@H]2OC(=O)C[C@@]23C(=O)O[C@@H]2OC(=O)[C@H](O)[C@]213` [Bilobalide], the “229E Inhibition rate” value (24 h, 10 µM; inhibitor) is 54.8%.

Regarding `C/C=C/C#CC#C/C=C/c1ccco1` [Atractylodin], the “229E Inhibition rate” value (24 h, 10 µM; inhibitor) was determined as 10.3%.

For `C[C@@H]1CC[C@@]2(OC1)O[C@H]1[C@@H](O)[C@H]3[C@@H]4CC[C@H]5C[C@@H](O[C@@H]6O[C@H](CO)[C@H](O[C@@H]7O[C@H](CO)[C@@H](O)[C@H](O[C@@H]8OC[C@@H](O)[C@H](O)[C@H]8O)[C@H]7O[C@@H]7O[C@H](CO)[C@H](O)[C@H](O[C@@H]8O[C@H](CO)[C@@H](O)[C@H](O)[C@H]8O)[C@H]7O)[C@H](O)[C@H]6O)[C@H](O)C[C@]5(C)[C@H]4CC[C@]3(C)[C@H]1[C@@H]2C` [Digitonin], under “24 h post infection, 1 h compound pre-incubation; 10 µM; inhibitor”, the “229E Inhibition rate” value stood at 13.7%.

With `CCN1C[C@]2(C)CC[C@H](OC)[C@@]34C1[C@]1(OCO[C@@]15C[C@H](OC)[C@H]1C[C@]3(O)[C@@H]5[C@H]1OC)[C@@H](OC(C)=O)[C@H]24` [Deltaline], the “229E Inhibition rate” value (24 h, 10 µM; inhibitor) turned out to be 2.6%.

Take `CN1Cc2c(ccc3c2OCO3)[C@@H]2[C@H]1c1cc3c(cc1C[C@@H]2O)OCO3` [Chelidonine]: the “229E Inhibition rate” value (24 h, 10 µM; inhibitor) stood at 12.4%.

For the molecule `CO[C@@H]1C[C@H](O[C@H]2CC[C@@]3(C)[C@H](CC[C@@]45O[C@@]46CC[C@H](C4=CC(=O)OC4)[C@@]6(C)CC[C@H]35)C2)O[C@H](C)[C@@H]1O` [Adynerin], the “229E Inhibition rate” value (24 h, 10 µM; inhibitor) turned out to be 9.5%.

With `CO[C@H]1C[C@H](O[C@H]2CC[C@]3(C)[C@H]4CC[C@]5(C)[C@@H](C6=CC(=O)OC6)CC[C@]5(O)[C@@H]4CC[C@]3(O)C2)O[C@H](C)[C@H]1O[C@@H]1O[C@H](CO)[C@@H](O)[C@H](O)[C@H]1O` [Periplocin], for the setting “24 h, 10 µM; inhibitor”, the “229E Inhibition rate” value is 25.

Regarding `C[C@H]1O[C@@H](O[C@H]2CC[C@@]3(C)[C@H](CC[C@@H]4[C@@H]3C[C@@H](O)[C@]3(C)[C@@H](C5=CC(=O)OC5)CC[C@]43O)C2)C[C@H](O)[C@@H]1O[C@H]1C[C@H](O)[C@H](O[C@H]2C[C@H](O)[C@H](O[C@@H]3O[C@H](CO)[C@@H](O)[C@H](O)[C@H]3O)[C@@H](C)O2)[C@@H](C)O1` [Deslanoside], where the note is “24 h, 10 µM; inhibitor”, the “229E Inhibition rate” value was determined as 55.1.

On to `CC(C)=CCCC1=CC(=O)c2c(O)ccc(O)c2C1=O` [Deoxyshikonin], for which the “229E Inhibition rate” value (24 h, 10 µM; inhibitor) was 9.8%.

With `CC1(C)[C@H]2O[C@H]2[C@H]2[C@](C)(O)[C@@H]3CC[C@@H]4[C@@H](O)[C@@]3(C[C@@H](O)[C@@]21O)C[C@@]4(C)O` [Rhodojaponin III], the “229E Inhibition rate” value (24 h, 10 µM; inhibitor) came out at 46.8%.

As for `CC(C)[C@@H]1NC(=O)[C@H](C)OC(=O)[C@@H](C(C)C)NC(=O)[C@@H](C(C)C)OC(=O)[C@H](C(C)C)NC(=O)[C@H](C)OC(=O)[C@@H](C(C)C)NC(=O)[C@@H](C(C)C)OC(=O)[C@H](C(C)C)NC(=O)[C@H](C)OC(=O)[C@@H](C(C)C)NC(=O)[C@@H](C(C)C)OC1=O` [Valinomycin], the “229E Inhibition rate” value (24 h, 10 µM; inhibitor) came to 90.8%.

For the molecule `COC1=CC(=O)O[C@@H](/C=C/c2ccccc2)C1` [(+)-Kavain], the “229E Inhibition rate” value (24 h, 10 µM, inhibitor) worked out at 9.8%.

Regarding `COC(=O)[C@]12OC[C@]34[C@H]([C@@H](O)[C@@H]1O)[C@@]1(C)CC(=O)C(O)=C(C)[C@@H]1C[C@H]3OC(=O)[C@H](OC(=O)/C=C(\C)C(C)(C)OC(C)=O)[C@@H]24` [Bruceantinol], where the note is “24 h, 10 µM; inhibitor”, the “229E Inhibition rate” value stood at 0%.
